# NS1 inh – qHTS Assay for Inhibitors of Influenza NS1 Protein Function; Potency, µM (titrated, usually from 46.1 µM), inactives show at the top dose activity, positive = more growth; actives 0.4% (n = 270,000); AID 2326, 2010; calls by dose curve; note: potency is the fitted concentration of half-maximal effect; actives are rising curves; nearly all actives have a fitted effect of over 50% in size
#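 Growth recovery, yeast-based: influenza A NS1 expressed in S. cerevisiae causes slow growth, and suppressors are detected by OD600. The parent strain without NS1 is used as positive control.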
# Pf growth 96h – Primary qHTS for delayed death inhibitors of the malarial parasite plastid, 96 hour incubation; P. falciparum luciferase reporter growth, 96 h; actives 6.9% (n = 320,000); AID 504834, 2011; Potency, µM (titrated, usually from 28.7 µM), for the others: top-dose activity change, negative = inhibition, most hits filed as inhibitors; note: potency is the fitted concentration of half-maximal effect; % is set by controls: 0 for no effect and ±100 for the full control effect
#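 Two parasite generations (96 h, 37 C, 5% CO2) of compound exposure in infected erythrocytes (0.05% parasitemia, 2% hematocrit). Luciferase-reporter P. falciparum; decreased luminescence indicates inhibited growth, aimed at apicoplast-acting delayed death.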
# CHX counter – Cycloheximide Counterscreen for Small Molecule Inhibitors of Shiga Toxin | max response, % | actives 12% (n = 300,000) | cell reporter, cycloheximide protein synthesis inhibition counterscreen | AID 2314, 2010; in the data active = max response mostly above about 13%, no sharp cut-off; inactive = mostly below about 14%; note: read at 38.3 µM for the half of the compounds with a filed dose; 0% is about no effect
# Pf growth 48h – Primary qHTS for delayed death inhibitors of the malarial parasite plastid, 48 hour incubation | P. falciparum luciferase growth in erythrocytes, 48 h | Potency, µM (doses to about 28.7 µM), without a hit: at the highest dose activity change, negative = inhibition, usual class: inhibitors | actives 5.9% (n = 310,000); note: potency is the fitted concentration of half-maximal effect; % is set by controls: 0 for no effect and ±100 for the full control effect
#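 Luciferase-expressing parasites in RBCs, 2% Hct / 0.1% parasitemia final; RPMI 1640 + 0.5% Albumax; 37 C, 5% CO2, one generation; luminescence read-out, lower signal = inhibition.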
# Shiga inhibitor – A qHTS for Small Molecule Inhibitors of Shiga Toxin | AID 2315, 2010 | inhibition, % at 38.7 µM | actives 9.2% (n = 290,000) | Vero cells, Shiga toxin protein synthesis inhibition reporter; in the data active = inhibition mostly above about 28%, no sharp cut-off; inactive = mostly below about 43%; note: 0% is about no effect
# SARS PLpro yeast – qHTS of Yeast-based Assay for SARS-CoV PLP; S. cerevisiae expressing SARS-CoV PLpro, growth rescue; Potency, µM (doses to about 32.9 µM), inactives show at the highest dose activity, positive = growth rescue, hits mostly activators; actives 0.19% (n = 330,000); AID 485353, 2010; calls by dose curve; note: potency is the fitted concentration of half-maximal effect; 0% is about no effect; nearly all actives have a fitted effect of over 55% in size
# Numbers without * were called inactive; i = inactive; ? = inconclusive; . = not tested or not shown. This is a sample that favours compounds with a hit; in the whole collection about 21% have one here. Unless noted, calls come from the whole dose curve; as a rule, active = well fitted inhibition curve with a large enough effect; inconclusive = small, poorly fitted or top-dose-only effect, or another doubt; inactive = no such curve, though single readings can be large or run the other way.
SMILES,NS1 inh,Pf growth 96h,CHX counter,Pf growth 48h,Shiga inhibitor,SARS PLpro yeast
S=C(NCCNCc1ccccc1)NC1CCCCC1,.,4.65µM*,-2.6,?,-5.2,11.1%
O=C(O)c1ccccc1NC(=O)c1cc2ccccc2oc1=O,-0.2%,?,-2.5,16.8%,-3.2,-2.0%
COc1ccc(C(=O)Nc2ccc(Cn3ccnc3)cc2)cc1OC,-0.2%,10.4µM*,13.0*,34.3%,21.3*,1.2%
COc1cccc(CN2CCNC(=O)C2CC(=O)NCCc2nc(C)c(C)s2)c1OC (stereo unspecified),1.0%,7.1%,-3.1,-9.2%,34.4,1.4%
CSC1=NC(=O)/C(=C\c2cccc3ccccc23)S1,.,122.0%,17.0,i,38.9,-15.7%
O=C1NC(=O)c2c1c(-c1ccccc1)cc1[nH]c3ccc(O)cc3c21,.,.,16.3,.,4.6,.
CSc1ncccc1C(=O)OCC(=O)NC1CCC(C)CC1 (stereo unspecified),.,-11.2%,.,3.8%,.,5.5%
COc1ccc(CC(N)C(=O)N[C@H]2[C@@H](O)[C@H](n3cnc4c(N(C)C)ncnc43)O[C@@H]2CO)cc1 (stereo partly specified),.,.,-6.7,.,-7.1,.
COc1ccc(S(=O)(=O)Cc2ccc(C(=O)NC3CCCCC3)o2)cc1,-11.0%,-1.0%,-2.0,11.0%,-3.2,-11.2%
N#Cc1cc([N+](=O)[O-])ccc1NC(=O)COC(=O)C12CC3CC(CC(C3)C1)C2,1.2%,?,1.1,-19.2%,2.6,0.8%
CC(C)NCc1nnc(-c2ccccc2Cl)o1,.,?,15.3,0.5%,38.6*,-0.2%
CCCNc1ncnc2[nH]ncc12,-0.1%,.,.,.,.,.
CCc1cccc(CC)c1NC(=O)COC(=O)C1(C)CC1(Cl)Cl (stereo unspecified),-6.4%,30.0%,-1.7,6.4%,10.2,3.4%
O=C(Cn1nc(C(F)F)cc1C1CC1)NCCC1=CCCCC1,-4.0%,3.29µM*,-1.5,-27.3%,-27.8,-0.2%
Cc1cc(C)c(NC(=S)N(CCCN2CCOCC2)Cc2cccnc2)c(C)c1,.,?,-2.8,-12.5%,-11.0,1.7%
NC(=O)c1ccc(-c2noc(-c3ccccc3F)n2)cc1,.,226.8%,.,236.5%,.,3.3%
O=C(c1cc(Br)ccc1Cl)N1CCN(c2ncccn2)CC1,-6.2%,2.9%,-1.7,0.7%,-4.0,0.0%
COc1ccccc1CCNC(=O)C(=O)NCC1CCCN1S(=O)(=O)c1ccccc1 (stereo unspecified),.,14.7µM*,.,?,.,1.2%
CCCCn1cnc2sc(-c3ccccc3)cc2c1=O,-17.6%,i,38.4*,102.0%,98.3*,-16.9%
COC(=O)C1=C(c2ccc(F)cc2OCc2ccccc2)C[C@@H]2CC[C@H]1N2C(=O)NCc1ccccc1OC,.,?,.,6.57µM*,.,0.1%
O=C1c2ccccc2C(Nc2ccc(S(=O)(=O)N3CCCCC3)cc2)N1c1ccccn1 (stereo unspecified),-41.1%,?,-0.9,?,10.9,-22.6%
CN(C)Cc1ccc(O)c(CN(C)C)n1,-4.1%,.,.,.,.,.
Cc1ccc(CCNC(=O)C23C[C@H]4C[C@@H](C2)CC(n2nnc(C)n2)(C4)C3)cc1,.,31.9%,41.3*,-24.7%,58.9,-5.2%
COc1ccc(C(=O)Nc2ccc(Cc3ccncc3)cc2)cc1Br,-1.5%,-3.2%,-1.2,-10.5%,21.1,-0.6%
CC(C)Cn1c(=O)c(C(=O)NCc2ccccn2)c(O)c2ccccc21,-33.6%,-0.6%,-0.4,11.7µM*,-0.4,-20.2%
SMILES,NS1 inh,Pf growth 96h,CHX counter,Pf growth 48h,Shiga inhibitor,SARS PLpro yeast
COc1cc(OC)cc(C(=O)N[C@H](C(=O)OCC(=O)NC(=O)c2cccn2C)C(C)C)c1,.,17.0%,-6.6,-32.3%,-13.1,0.1%
O=C(O)COc1ccccc1C1C2C(=O)N(c3ccc(F)cc3)C(=O)C2ON1c1ccccc1 (stereo unspecified),?,1.7%,-1.0,22.0%,-32.1,4.0%
CCCCNC(=O)C(CC)(ONc1ccccc1C(F)(F)F)c1ccccc1 (stereo unspecified),.,?,.,13.1µM*,.,-2.7%
CC1CCC(NC(=O)Nc2cccs2)CC1 (stereo unspecified),-0.7%,.,24.0*,.,43.9*,-8.5%
CN1CCc2nc3sc(C#N)c(N)c3c(-c3cccs3)c2C1,3.8%,.,0.6,13.1µM*,-20.9,-4.0%
COCCN(Cc1cc2ccc(C)c(C)c2nc1Cl)C(=O)N1CCOCC1,-10.2%,44.2%,3.1,?,-14.1,-0.2%
CCn1cc(CN2CCC(n3nccc3NC(=O)c3cccc(F)c3)CC2)cn1,2.3%,7.1%,9.1,-0.1%,16.7,?
COc1ccc2c(c1)C(c1ccccc1OC)CC(=O)O2 (stereo unspecified),.,.,-0.9,.,i,.
COc1ccc(C(=O)N2CCCC(CCC(=O)N3CCN(c4ccccn4)CC3)C2)cc1 (stereo unspecified),-11.0%,-9.7%,-2.4,?,-2.7,-1.9%
O=C(N/N=C/c1cc(Br)cs1)c1c[nH]c2ccccc12,-9.2%,?,44.2*,?,62.4*,-2.8%
O=C(OCC(=O)N1CCc2ccccc21)c1ccccc1,-13.8%,186.9%,42.7*,180.8%,117.9*,-0.2%
CCSc1nnc(-c2ccc(Cl)cc2Cl)o1,-16.0%,-5.2%,57.4*,.,84.8*,-2.6%
CCCOc1ccc(C2=CSC3=NCCN23)cc1,-0.6%,?,-3.5,?,-3.8,-4.3%
Cc1ccc2nc(NC(=O)c3cccs3)sc2c1,-62.3%,?,24.6,75.3%,80.4,-1.3%
CCCCCn1c(=O)c(C(=O)NCc2ccccc2Cl)c(O)c2ccccc21,10.3%,?,-3.7,7.38µM*,.,6.1%
Cc1ccc(S(=O)(=O)N(C)c2ccc(OCC(=O)Nc3nc4ccccc4s3)cc2)cc1,2.9%,3.29µM*,12.8,4.65µM*,0.7,9.2%
CCN(CC)c1ccc(/C=N/N2CCOCC2)c(O)c1,3.2%,258.5%,64.5*,163.7%,70.2*,12.9%
CC(NCc1ccc(Cl)cc1)C(O)c1ccccc1 (stereo unspecified),11.7%,3.7µM*,1.0,2.62µM*,-11.4,-2.3%
CCn1cc(C(=O)NCCC(C)C)c(=O)c2cc(S(=O)(=O)N3CCCCC3)ccc21,6.4%,?,-2.1,?,-7.9,5.3%
CC(NC(=O)c1ccccc1NC(=O)CN1CCN(c2ccccc2O)CC1)c1ccccc1 (stereo unspecified),.,13.1µM*,.,5.86µM*,.,-5.6%
CC(Oc1ccccc1)C(=O)Nc1nnc(S(=O)(=O)N(C)c2ccccc2)s1 (stereo unspecified),4.6%,3.9%,-0.7,-6.8%,10.8,?
